Test results published in PubChem BioAssay (NCI).
About 83,000 compounds went through this panel and 20% of them were active in at least one assay; those are over-represented in the sample as a whole.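 Single-concentration screen, 48 h exposure, 96-well plates. Endpoint: percent growth. Below 10 = active.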 Values without a mark were called inactive. Activity calls are given as the source filed them.

Tested on: RPMI-8226 leukemia
Assay: NCI-60 one-dose screen, 48 h (100 = growth as untreated, 0 = no growth, -100 = all killed)
Conditions: 10 µM
Description: Growth inhibition of the RPMI-8226 human tumor cell line is measured as a screen for anti-cancer activity. Cells are grown in 96 well plates and exposed to the test compound for 48 hours. Compounds are tested at a single concentration, which is 10^-5 M for most compounds. The reported endpoint is percent growth (GI% or GIPRCNT), where numbers from 0 - 100% represent growth inhibition, and numbers from -100% - 0 represent cell death. For example, a value of 40 represents 60% growth inhibition. A value of 0 means no net growth occurred over the course of the experiment. A value of -40 indicates 40% of cells at the beginning of the experiment died by the end of the experiment. A value of -100 means all cells are dead at the end of the experiment.
NCI-60 Human Tumor Cell Lines Screen was performed using the standard one-dose NCI protocol, which is described in more detail at https://dtp.cancer.gov/discovery_development/nci-60/default.htm.
Compounds with GIPRCNT values below 10 were considered active. Activity score was based on GIPRCNT using the following formula: […]
Score is 0 for GIPRCNT values of 100 or above, 50 for GIPRCNT values of 0, and 100 for GIPRCNT values of -100.

Compound | growth
CCOC(=O)c1sc(Nc2ncccn2)nc1-c1ccccn1 | 92%
CN1/C(=C\C(I)C(I)C2=[N+](C)c3ccccc3C2(C)C)C(C)(C)c2ccccc21 (stereo not given) | -10.4% (active)
CCOC(=O)c1cc(-c2ccccc2)nc(N)n1 | 99.6%
COc1ccc(-c2ccc(-c3ccc(C(=N)N)c(F)c3)s2)cc1 | -65.6% (active)
CCOC(=O)[C@@H](Cc1ccccc1)NC(=O)c1[nH]c2ccc(Cl)cc2c(=O)c1C | 83.1%
Cc1nc(N)sc1Sc1nc2ccc(Cl)cc2c(=O)n1-c1ccc(Oc2ccccc2)cc1 | 68.1%
CCOC(=O)c1sc(NC(=O)c2cc(OC)c(OC)c(OC)c2)nc1C | 83%
CNC(=O)c1cc(Oc2ccc(NC(=O)Nc3ccc(Cl)c(OC4CCCCC4)c3)c(F)c2)ccn1 | 19.9%
Cc1ccc([P+](Cc2ccc([N+](=O)[O-])cc2)(c2ccc(C)cc2)c2ccc(C)cc2)cc1 | -25.3% (active)
O=C(O)c1cc(C(F)(F)F)cc(C(F)(F)F)c1 | 104%
COc1cc(-c2nc3ccc(C)cc3[nH]2)ccc1OCc1nnc(-c2ccc(CC(C)C)cc2)o1 | 68.9%
COc1ccc(-c2nc(NC(=O)CS(=O)(=O)c3ccc(F)cc3)sc2C)cc1 | -0.965% (active)
CCCCCc1cc[n+](CC(=O)c2ccc(Cl)cc2)cc1 | 91.5%
COc1ccc2oc(=O)cc(C3c4ccc([nH]4)C(c4cc(=O)oc5ccc(OC)cc45)c4ccc([nH]4)C(c4cc(=O)oc5ccc(OC)cc45)c4ccc([nH]4)C(c4cc(=O)oc5ccc(OC)cc45)c4ccc3[nH]4)c2c1 (stereo not given) | -6.88% (active)
CCN1CCN(c2nc(NNC(=O)c3cccc(OC)c3)nc(N3CCN(C(c4ccccc4)c4ccccc4)CC3)n2)CC1 | 5.26% (active)
COc1ccc(-c2nnc(COc3ccc(NC(=O)Nc4ccccc4)cc3F)o2)cc1 | 51.3%
O=C(c1ccccc1)C(Sc1ccccc1)c1ccccc1 (stereo not given) | 81.7%
CC(=O)Oc1c(C)c(C)c2c(c1C)CCC(C)(CC(=O)OCCCCCCCCCCC[P+](c1ccccc1)(c1ccccc1)c1ccccc1)O2 (stereo not given) | -49.8% (active)
COc1cc(-c2cc(-c3ccc(C)cc3)nc3nc(N)[nH]c(=O)c23)ccc1Oc1ccnc2cc(Cl)ccc12 | 60.1%
CCOC(=O)Nc1ccc2c(c1)C(=O)N(CC)c1ccccc1O2 | 12.4%

Compound | growth
NC(N)=NS(=O)(=O)c1ccc(Nc2ccc3nnc(-c4ccncc4)n3n2)cc1 | 104%
N#Cc1c(-c2ccccc2)nc(SCC(=O)N2CCOCC2)[nH]c1=O | 99%
O=S(=O)(NC1c2ccccc2Oc2ccccc21)c1cc(Cl)ccc1Cl | 96.7%
FC(F)(F)c1ccc(-c2cnc(Cl)nc2NCc2cc(C(F)(F)F)cc(C(F)(F)F)c2)cc1 | 0.828% (active)
COc1ccc(-c2nnc(SC/C(=N\O)c3ccccc3)o2)cc1 | 88.8%
CCOC(=O)/C(C#N)=C(/C)C1CC1 | 98.4%
CC(=O)/C(=C\c1ccc(Cl)cc1)c1ccccc1 | 19%
Cc1ncc([N+](=O)[O-])n1CCOc1ccc(C(=O)/C=C/c2ccc(C(F)(F)F)cc2)cc1 | 12.9%
CC(=O)c1ccc(NCn2nc(-c3ccc(Cl)cc3)oc2=S)cc1 | 105%
COCCOC(=O)NC(=O)Nc1ccc(/C(=N/O)c2ccc(Cl)cc2)cc1 | 22.3%
COc1ccc(-c2cc(/C=C3\C(=O)Nc4cc(Cl)ccc43)[nH]n2)cc1 | 19.7%
COc1ccc(-c2[nH]ncc2-c2cc(OC)c(OC)c(OC)c2)cc1 | 0.214% (active)
CCc1ccc(-c2nnc(COc3ccc(-c4nc5ccc(C)cc5[nH]4)cc3OC)o2)cc1 | -6.63% (active)
O=C1/C(=C/c2ccc([N+](=O)[O-])s2)Oc2ccc(Cl)cc21 | 0.77% (active)
CCCCCCCC/C=C/CCCCCCCCC1=NCCN1CCO | 52.7%
O=C(CCl)N1c2ccccc2Sc2ccc3ccccc3c21 | -47.3% (active)
COC(=O)CCCCCCCCC(C)c1ccc(C(C)=O)cc1 (stereo not given) | 121%
COc1ccc(-c2csc(NC(=O)CO[N+](=O)[O-])n2)cc1 | 106%
CC(C)c1[nH]nc2c(NCc3ccc(-c4ccccn4)cc3)nc(SCCN)nc12 | -16.7% (active)
C/C=C\COc1cc(C)c(Cl)cc1Cl | 99.7%
